Inconclusive results are not listed. Active and inactive are the calls of the source. Unless noted, the call rests on the fitted dose curve.

A short description of test [1]: qHTS assay to identify small molecule agonists of the vitamin D receptor (VDR) signaling pathway - cell viability counter screen (AID 743224; active means well fitted curve in the direction sought with a large enough effect in the repeat runs; an effect the other way counts as inactive or inconclusive; further: nearly all actives have a fitted effect of over 50% in size). As to conditions: VDR-bla HEK293T viability, CellTiter-Glo luminescence, 16 h; series mostly up to 62.6 µM. The essentials:
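Compounds were pin-transferred onto VDR-bla cells plated 4 h earlier; following 16 h incubation at 37C, cell viability was quantified by CellTiter-Glo luminescence after 30 min at room temperature.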
For orientation: Quantitative high-throughput screening tests each substance at several concentrations.

Test [2] can be described thus: qHTS assay to identify small molecule antagonists of the vitamin D receptor (VDR) signaling pathway - cell viability counter screen (AID 743225; active means well fitted curve in the direction sought with a large enough effect in the repeat runs; an effect the other way counts as inactive or inconclusive; further: nearly all actives have a fitted effect of over 50% in size). As to conditions: VDR-bla HEK293T viability, CellTiter-Glo luminescence, 16 h; series mostly up to 61 µM. The essentials: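 VDR-bla HEK 293T cells, 4 h pre-incubation at 37C, then compound plus 1-alpha,25-dihydroxyvitamin D3 (3 nM final) for 16 h. After the beta-lactamase FRET read, CellTiter-Glo was added to the same wells; luminescence after 30 min at room temperature.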

Test [3] is described as follows: qHTS assay to identify small molecule agonists of the NFkB signaling pathway (AID 1159509; active means well fitted curve in the direction sought with a large enough effect in the signal ratio in the repeat runs, not every such curve was filed as active; the % refers to the signal ratio). The settings on record: NFkB-bla ME-180 cells, beta-lactamase FRET ratio, 5 h; series mostly up to 61 µM. An outline of the steps:
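Readout: FRET fluorescence, 405 nm excitation, 460/530 nm emission; beta-lactamase expression disrupts FRET. Cells: ME-180 stably carrying NF-kB-driven bla reporter. Compound exposure 5 hr, 37 C, 5% CO2.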

The nature of test [4]: qHTS assay to identify small molecule agonists of the NFkB signaling pathway - cell viability counter screen (AID 1159515). Further: nearly all actives have a fitted effect of over 55% in size. As to conditions: NFkB-bla ME-180 viability, CellTiter-Glo luminescence, 5 h; series mostly up to 61 µM. The essentials: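 Parallel cytotoxicity counter screen in ME-180 cells carrying an NFkB-response-element beta-lactamase reporter, 2,000 cells/well. Compound exposure lasted 5 hr at 37 C, 5% CO2. Cell viability was quantified by CellTiter-Glo luminescence.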

A short description of test [5]: qHTS assay to identify small molecule agonists of the endoplasmic reticulum stress response signaling pathway - cell viability counter screen (AID 1159517).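 Further: HeLa cells carrying an ER stress response element beta-lactamase reporter; nearly all actives have a fitted effect of over 50% in size.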 The settings on record: ESRE-bla HeLa viability, CellTiter-Glo luminescence, 5 h; series mostly up to 61 µM. An outline of the steps:
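Cytotoxicity of test compounds toward ESRE-bla HeLa cells was assessed after 5 hr exposure. The luminescent CellTiter-Glo signal was measured 30 min after reagent addition.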

Test [6] addresses Nuclear receptor ROR-gamma (Homo sapiens) (UniProt P51449). In words: qHTS assay to identify small molecule antagonists of the retinoid-related orphan receptor gamma (ROR-gamma) signaling pathway (AID 1159521; active means well fitted curve in the direction sought with a large enough effect in the repeat runs; an effect the other way counts as inactive or inconclusive; further: nearly all actives have a fitted effect of over 50% in size; further: potency means the concentration at half of the fitted maximal effect). The settings on record: Tet-on RORgamma CHO cells, RORE-luciferase, 16 h; series mostly up to 92.4 µM. An outline of the steps:
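Tet-on RORγ CHO cells carrying a ROR response element–luciferase reporter were pretreated with compounds for 2 h, then induced with 1 uM (final) doxycycline hyclate for 16 h at 37 C. Antagonism was read as decreased ONE-Glo luminescence.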

A short description of test [7]: qHTS assay to identify small molecule agonists of the AP-1 signaling pathway - cell viability counter screen (AID 1159525). Further: nearly all actives have a fitted effect of over 55% in size. The settings on record: ME-180 AP-1-bla cells viability, ATP luminescence, 5 h; series mostly up to 76.8 µM. An outline of the steps: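 Each titration point was normalised to DMSO and tetra n-octyl ammonium bromide controls. The read was Cell Titer Glo luminescence after 30 min at RT, following 5 h compound exposure of ME-180 AP-1-bla cells at 37 °C.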

The nature of test [8]: qHTS assay to identify small molecule antagonists of the retinoid-related orphan receptor gamma (ROR-gamma) signaling pathway - cell viability counter screen (AID 1159520; active means well fitted curve in the direction sought with a large enough effect in the repeat runs; an effect the other way counts as inactive or inconclusive; further: nearly all actives have a fitted effect of over 50% in size). As to conditions: Tet-on RORgamma CHO cells viability, ATP luminescence, 16 h; series mostly up to 92.4 µM. An outline of the steps:
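Tet-on ROR gamma CHO cells (1,000/well) were plated 4 hr, given compounds in DMSO for 2 hr at 37 C, then induced with 1 uM final doxycycline for 16 hr. Viability was read as ATP by CellTiter-Glo luminescence after 30 min.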

The nature of test [9]: qHTS assay to identify small molecule agonists of the AP-1 signaling pathway (AID 1159526). As to conditions: ME-180 (cervical carcinoma) AP-1-bla reporter, beta-lactamase FRET ratio, 5 h; series mostly up to 76.8 µM.

Take `CCCCN(N=O)C(=N)N[N+](=O)[O-]`: the Potency result in test [1], in [2], in test [4], in test [5], in test [6] and in [7] was “inactive” throughout. For the same compound, the outcome in test [3] was inactive.
On to `CCOP(=O)(OCC)O/C(=C/Cl)c1ccc(Cl)cc1Cl`, for which, in [3], the outcome was inactive. Besides, the Potency entry in test [4], in test [5] and in test [7] was “inactive” each time. In addition, the Potency in test [6] was 68.6 µM (active).
Regarding `CC(C)(Cl)[N+](=O)[O-]`, the Potency entry in test [1], in test [2], in test [4], in test [8], in test [6] and in [7] was “inactive” throughout. In addition, the result in test [3] and in test [9] was inactive.
As to `CCCC(=O)Cl`, the Potency result in test [1], in [2], in [4], in [8], in [6] and in test [7] was “inactive” in each case. Also, the result in test [3] and in test [9] was inactive.
`O=C1C(=O)c2cccc3cccc1c23`: the Potency result in [2], in [4], in [5], in test [8] and in [7] was “inactive” in each case. Besides, in test [3], the outcome was inactive.
As to `COc1cc(Cl)c(OC)cc1Cl`, the Potency entry in test [1], in test [2], in test [4], in [5], in [8] and in test [7] was “inactive” in each case. Besides, the result in [3] was inactive.
As to `Cl/C=C\Cl`, the Potency result in test [1], in [2], in [4], in test [8], in test [6] and in test [7] was “inactive” each time. Further, the outcome in [3] and in [9] was inactive.
